Hit rate of the full screen: of about 310,000 compounds, about 18,000 (5.8%) were called active. Where a call stands in place of a potency, no number is given. Inconclusive results (about 22%) are left out. The sample as a whole holds a higher share of actives than the screen did. Values without a mark were called inactive. The call rests on the fitted dose curve; in most records, active means well fitted inhibition curve with a large enough effect; inconclusive means small, poorly fitted or top-dose-only effect, or another doubt; inactive means no such curve, though single readings can be large or run the other way.
Test: Primary qHTS for delayed death inhibitors of the malarial parasite plastid, 48 hour incubation
Settings: P. falciparum luciferase growth in erythrocytes; series mostly up to 28.7 µM
How it was run: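 Here the parasites carry a stable luciferase gene and grow inside erythrocytes in Albumax-based RPMI medium with compound for one erythrocytic cycle. Activity is scored as loss of luminescent signal.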
Potency means the concentration at half of the fitted maximal effect.

Row | Compound | Potency | activity change, negative = inhibition
1 | COCCNC(=O)c1ccc2nc(Cc3ccc(OC)c(OC)c3)oc2c1 | inactive | –
2 | Cc1cccc(NC(=O)C(C)SCc2ccccc2)c1 (stereo not drawn) | inactive | –
3 | COc1cccc(CNC(=O)CCCC(=O)Nc2cccc([N+](=O)[O-])c2)c1 | inactive | –
4 | COc1ccc(C(C(=O)NC2CCCCC2)N(C(=O)CCl)c2ccccc2Cl)cc1 (stereo not drawn) | inactive | –
5 | Cc1ccc(C(CNC(=O)Nc2ccccc2)N2CCN(C)CC2)cc1 (stereo not drawn) | inactive | –
6 | CCC(=O)Nc1cccc(NC(=O)CSc2nnnn2C2CCCC2)c1 | inactive | –
7 | O=C(NCCC1=CCCCC1)c1ccc(-n2cncn2)cc1 | inactive | –
8 | CCn1c(CN2C(=O)CSc3ccccc32)n[nH]c1=S | inactive | –
9 | C=CC[n+]1c(-c2ccc(C)cc2)csc1NNC(=O)Nc1ccccc1 | 11.7 µM (active) | –
10 | CCC(=O)c1ccc(OCC(=O)Nc2ccc3nc(C)sc3c2)cc1 | inactive | –
11 | Cc1cccn2c(=O)nc(SCC(=O)NCc3ccccc3Cl)nc12 | inactive | –
12 | COc1ccc(S(=O)(=O)N2CCCCCC2)cc1C(=O)N(C)Cc1cccc(OC)c1OC | 13.1 µM (active) | –
13 | CCOc1cccc(NC(=O)C2CCCN(S(=O)(=O)c3ccc(OC)cc3)C2)c1 (stereo not drawn) | 4.65 µM (active) | –
14 | O=C(CCNC(=O)c1ccccc1)Nc1nc2ccccc2s1 | inactive | –
15 | Oc1ccc(N=Cc2c(O)ccc3ccccc23)cc1 | 9.28 µM (active) | –
16 | CC(C)(C)c1ccc(CN2C(=O)CN=C(c3ccccc3)c3ccccc32)cc1 | 2.08 µM (active) | –
17 | COc1ccc(S(=O)(=O)N2CCCCC2)cc1NC(=O)c1cc([N+](=O)[O-])ccc1N1CCOCC1 | 9.28 µM (active) | –
18 | COC(=O)c1ccc(CSc2nnc(N)s2)o1 | inactive | –
19 | COc1ccc2nc(SCc3ccccc3)nc(C)c2c1 | inactive | –
20 | Cc1ccc(NC(=O)NNC(=O)c2sccc2-n2cccc2)cc1 | inactive | –
21 | COc1cccc2c(N/N=C/c3ccco3)cc(C)nc12 | inactive | –
22 | O=C(Nc1ccc(C2CC2(Cl)Cl)cc1)c1cccc([N+](=O)[O-])c1 (stereo not drawn) | inactive | –

Row | Compound | Potency | activity change, negative = inhibition
23 | CCN(C(=O)COC(=O)c1c(C)nn(-c2ccccc2)c1Cl)c1c(N)n(Cc2ccccc2)c(=O)[nH]c1=O | 10.4 µM (active) | –
24 | COc1ccc(-c2cc(C(=O)NC(Cc3c[nH]c4ccccc34)C(=O)O)c(C)o2)cc1OC (stereo not drawn) | inactive | –
25 | CS(=O)(=O)N(CC(=O)N1CCCCCC1)c1cccc(Cl)c1Cl | inactive | –
26 | COc1ccccc1Oc1ccc(N2CC(C(=O)OCC(=O)c3ccc(F)cc3)CC2=O)cc1 (stereo not drawn) | inactive | –
27 | COc1ccc(CCNC(=S)N2CCN(S(=O)(=O)c3ccc(F)cc3)CC2)cc1 | 2.62 µM (active) | –
28 | S=c1[nH]ccn1-c1ccc(Cl)cc1 | inactive | –
29 | O=C(NNC(=O)C(O)c1ccccc1)NC1CCCCC1 (stereo not drawn) | inactive | –
30 | COc1ccccc1NC(=O)CCN1CCN(c2ccc(Cl)cc2)CC1 | inactive | –
31 | CCOc1ccc(N(C)Cc2cc(=O)oc3ccc(OC)cc23)cc1 | inactive | –
32 | O=C(CCN1C(=O)C2CCCCC2C1=O)Nc1ccc(OC(F)F)cc1 (stereo not drawn) | inactive | –
33 | Cc1c(S(=O)(=O)N2CC(C)CC(C)C2)c(=O)n(C)c(=O)n1C (stereo not drawn) | inactive | –
34 | c1ccc(-c2cnc(CN3CCN(c4ccccc4)CC3)o2)cc1 | inactive | –
35 | CSc1ccc(CCNC(=O)CS(=O)(=O)Cc2nc(-c3ccccc3F)oc2C)cc1 | inactive | –
36 | Cc1ccc(-n2c(-c3ccc(Cl)cc3)n[nH]c2=S)cc1 | inactive | –
37 | O=C(NC(Cc1ccccc1)C(=O)N1CCCC(C(F)(F)F)C1)c1ccccc1 (stereo not drawn) | inactive | –
38 | O=C(Nc1cccc(F)c1)c1ccc(S(=O)(=O)N2CCCC2)cc1 | inactive | –
39 | Nc1cccc(CCc2nc3ccccc3[nH]2)c1 | inactive | –
40 | Cc1cccc(C(=O)NCCCN(C)CCCNC(=O)c2cccc(C)c2)c1 | inactive | –
41 | CN(C(=O)Cn1nnc(-c2ccc(F)cc2)n1)C1CCS(=O)(=O)C1 (stereo not drawn) | inactive | –
42 | Nc1ccc(Nc2cc(O)c3ncccc3c2)cc1 | 10.4 µM (active) | –
43 | Oc1ccc2ccccc2c1C=Nc1ccccc1 | inactive | –
44 | COCCn1c(SCC(=O)Nc2nc(C)cs2)nnc1C(C)C | inactive | –

Row | Compound | Potency | activity change, negative = inhibition
45 | CCN1C(=NCCc2cccnc2)N[C@@H](c2ccccc2)C(C(=O)OC)=C1C | inactive | –
46 | O=C(C1CC1)N1N=C(c2ccc(Br)cc2)CC1(O)C(F)(F)F (stereo not drawn) | – | -12.6% [at 0.00184 µM]
47 | C#CCOCCOCCOCCNc1nc(N2CCN(C(=O)[C@H](CCC(=O)O)n3cc(C(N)CO)nn3)CC2)nc(N2CCN(C(=O)[C@H](CCCCN)n3cc(C(N)[C@H](C)CC)nn3)CC2)n1 (stereo partly drawn) | inactive | –
48 | COC(=O)c1nc2n(n1)C(c1ccc([N+](=O)[O-])cc1)C(C(=O)Nc1ccc(Cl)cc1)=C(C)N2 (stereo not drawn) | 1.65 µM (active) | –
49 | CC1CC(C)CN(S(=O)(=O)c2cccc3nonc23)C1 (stereo not drawn) | inactive | –
50 | CC(C)OP(=O)(OC(C)C)C(Nc1ccccc1)c1cccc([N+](=O)[O-])c1 (stereo not drawn) | inactive | –
51 | Cc1ccc(OC(=O)c2cncc(Br)c2)c(C)c1 | inactive | –
52 | Clc1ccc(C2[C@H]3CN(CC4CCCCC4)[C@H](c4ccccc4)C34CC2(c2cccnc2)C4)cn1 (stereo partly drawn) | 3.7 µM (active) | –
53 | CCNC(=O)NC(=O)C(C)OC(=O)c1cc(S(=O)(=O)N2CCCCCC2)ccc1OC (stereo not drawn) | inactive | –
54 | Cc1oc2c(c1C(=O)N1CCOCC1)C(=O)c1ccccc1C2=O | 4.15 µM (active) | –
55 | Cc1cc(C)n2nc(C(=O)OCC(=O)N(CCC#N)c3ccc(F)cc3)nc2n1 | inactive | –
56 | COc1cccc(CNC(=O)COC(=O)CN2C(=O)NC3(CCCCC3C)C2=O)c1 (stereo not drawn) | inactive | –
57 | CCOC(=O)c1[nH]cnc1C(=O)Nc1ccccc1C | inactive | –
58 | O=C(NCC(c1cccnc1)N1CCN(c2ccccc2)CC1)Oc1ccccc1 (stereo not drawn) | 13.1 µM (active) | –
59 | Fc1ccc(Cn2nnnc2C(c2cccs2)N2CCCCCC2)cc1 (stereo not drawn) | 13.1 µM (active) | –
60 | Cc1ccc(C(=O)NCCc2nnc(SCC(=O)Nc3cccc(C(=O)O)c3)n2C)cc1 | inactive | –
61 | Cc1cccc(NC(=O)c2nc[nH]c2C(=O)NCC(=O)OCc2ccccc2)c1 | inactive | –
62 | O=S(=O)(c1ccc(F)cc1)N1CCN(C(=S)NC2CCCC2)CC1 | 7.38 µM (active) | –
63 | Cc1ccccc1NC(=O)c1cc(S(=O)(=O)Nc2cccc(C(=O)O)c2)ccc1Cl | inactive | –
64 | O=C(NCC1CCCO1)c1ccc(S(=O)(=O)Nc2ccc(F)cc2)cc1 (stereo not drawn) | inactive | –
65 | CCOc1ccc(N2C(=O)CC(N(O)c3ccccc3)C2=O)cc1 (stereo not drawn) | inactive | –
66 | C/C(=N/OC(=O)c1ccc(Br)cc1)c1ccc(C)cc1 | inactive | –

Row | Compound | Potency | activity change, negative = inhibition
67 | CCOc1ccc(C(O)Cn2c(=N)n(CCN3CCCCC3)c3ccccc32)cc1 (stereo not drawn) | 4.65 µM (active) | –
68 | Cc1ccc(SCc2c(C(=O)N/N=C/c3cccnc3)nnn2-c2nonc2N)cc1 | inactive | –
69 | CN(c1ccccc1)S(=O)(=O)c1cccc(C(=O)NNC(=O)c2ccncc2)c1 | inactive | –
70 | C=C(C)COc1ccc(-c2n[nH]c(C)c2-c2ccccc2OC)c(O)c1 | 8.28 µM (active) | –
71 | O=C(Nc1cccc(OC(=O)N2CCCCC2)c1)N1CCOCC1 | 10.4 µM (active) | –
72 | O=C(OCC(=O)N1CCc2ccccc21)C1CCCN1S(=O)(=O)c1ccc(Cl)cc1 (stereo not drawn) | inactive | –
73 | NC(=O)CC(NC(=O)Cc1ccc(Br)cc1)c1ccc(NC2CC3CCC2C3)c([N+](=O)[O-])c1 (stereo not drawn) | inactive | –
74 | Cc1sc2nc(CSCC(=O)NC3CCCCC3)[nH]c(=O)c2c1C | inactive | –
75 | COc1ccc(OCCCCN2CCC(C)CC2)cc1 | – | -11.4% [at 0.00184 µM]
76 | O=C(COC(=O)c1ccc2ncsc2c1)Nc1ccc(Cl)cc1 | inactive | –
77 | CN1CCN(CCNC(=O)Nc2ccccc2[N+](=O)[O-])CC1 | – | -5.7% [at 0.00184 µM]
78 | Cc1cccc2cc(CN(C(=O)c3cccs3)c3ccccc3)c(=O)[nH]c12 | inactive | –
79 | COc1cc(NS(=O)(=O)c2ccccc2)ccc1-n1nc(C)cc1C | inactive | –
80 | COc1ccc(CNCCc2c[nH]c3ccccc23)cc1OC | inactive | –
81 | COCCN1CCN(C(=O)c2cc(COc3ccc(F)cc3Cl)on2)CC1 | inactive | –
82 | CC(C)(CNC(=O)CNC(=O)C1CCCCC1)N1CCOCC1 | inactive | –
83 | NC(=O)COC(=O)/C=C/c1ccc2ccccc2n1 | inactive | –
84 | CNC(=O)CN1C(=O)NC(c2ccccc2)(c2ccccc2)C1=O | inactive | –
85 | CCOC(=O)c1ccc(NC(=O)c2nc[nH]c2C(=O)N[C@@H](CCCCNC(=O)OC(C)(C)C)C(=O)OC(C)(C)C)cc1 | 6.57 µM (active) | –
86 | CN(c1ccccc1)S(=O)(=O)c1ccc2[nH]c(=O)[nH]c2c1 | inactive | –
87 | O=C(CCC1CCCN(C(=O)c2ccc(F)c(F)c2)C1)N1CCN(c2ccccn2)CC1 (stereo not drawn) | inactive | –
88 | COc1ccc2nc(/N=C(\N)NC(=O)Nc3ccccc3)nc(C)c2c1 | 1.85 µM (active) | –

From PubChem BioAssay AID504832 (National Center for Advancing Translational Sciences (NCATS), 2011)
